mHTT-CaM PPI inh: mHTT-calmodulin interaction abrogation. AlphaScreen His-mHTT/GST-CaM binding, luminescence. AID 1671202. actives 3.6% (n = 190,000). inhibition, % at 15 µM;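 also: 0% = both proteins with DMSO and 100% = one protein alone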
Pf apPOL inh: Pf-apPOL DNA polymerase inhibition; Recombinant Pf-apPOL, molecular beacon fluorescence, 1.5 h; inhibition, % at 10 µM; actives 0.25% (n = 210,000)
* hit, by the source's call; / = no result given. Shown is part of a subset that was picked to be rich in hits. Rule as the data show it: active = inhibition above about 50%; inactive = the rest.

SMILES	mHTT-CaM PPI inh	Pf apPOL inh
COCCn1cc2c3c(cccc31)CN(C(=O)Nc1cc(F)cc(F)c1)CC2	2	0
COc1ccc(C(=O)Nc2cccc(Br)c2)cc1	-18	-1
Cc1cc(N2CCN(CCO)CC2)n2c(nc3ccccc32)c1C#N	-7	1
CCOC(=O)C(=NOC)c1csc(NC(=O)c2nn(-c3ccccc3)nc2C)n1	/	-1
Cc1[nH]nc2c1C(c1ccccc1)C(C#N)=C(N)O2 (stereo unspecified)	/	0
O=C1NC(c2ccccc2)=NC1=Cc1ccccc1	/	3
O=C(c1ccccc1F)N1CCC(n2nc(-c3ccsc3)ccc2=O)CC1	86*	6
CNc1cc(Nc2cccc(C)c2)c2c3c(onc13)-c1ccccc1C2=O	89*	1
CCCNc1cc(N2CCC(CCC(=O)Nc3cc(C)ccc3OC)CC2)ncn1	59*	-6
COc1ccc(C(=O)Nc2ccc(N3CCOCC3)cc2)cc1	5	-3
CCC(C)c1cc([N+](=O)[O-])cc([N+](=O)[O-])c1OC(=O)OC(C)C (stereo unspecified)	51*	-10
O=C(O)CCNC(=O)/C(=C\c1ccc2c(c1)OCO2)NC(=O)c1ccccc1Cl	1	-8
O=C(Nc1nnc2ccccn12)c1ccccc1C(F)(F)F	10	-8
Oc1ccccc1C=Nc1cccc(N=Cc2ccccc2O)c1	71*	-3
CCOc1cc(C(=O)Nc2ccc(N3CCCC3)cc2)cc(OCC)c1OCC	79*	-8
CCCNC(=O)N1CCC2(CC1)c1cccn1-c1ccc(C)cc1N2CC	100*	4
O=C(c1ccoc1)N1CCC(Cc2nnc(-c3ccccc3)o2)CC1	6	1
c1ccc2c(C3Nc4cccc5cccc(c45)N3)cccc2c1	77*	/
O=C(c1c(F)cccc1F)n1nnc2ccccc21	36	-4
COCCN=C1Nc2ccccc2NC12CCCN(C(=O)c1ccncc1)C2 (stereo unspecified)	-2	-3
CCC(=O)Nc1cccc(-c2noc(C3CCCN(C(=O)c4cccc(OC)c4)C3)n2)c1 (stereo unspecified)	8	-4
COc1cc(C(=O)NC2CCCCC2)c([N+](=O)[O-])cc1OC	-11	4
CCCCCNC(=O)C1CCCN(c2ncc(-c3ccccc3)cn2)C1 (stereo unspecified)	-10	-5
Cc1ccc(C(=O)N2CCC(COc3ccc(C(=O)N4CCOCC4)cc3)CC2)cc1F	-1	-3
O=C(COc1ccccc1)N1CCCCC1CCN1CCCCCC1 (stereo unspecified)	-1	-9
SMILES	mHTT-CaM PPI inh	Pf apPOL inh
COc1ccc(OC)c(C2CC(=O)Nc3n[nH]c(-c4ccccc4)c32)c1 (stereo unspecified)	94*	2
COc1cc(/C=C2\C(=O)NC(=O)N(c3cccc(C)c3)C2=O)cc(OC)c1O	4	-3
COc1ccc(N2CCN(CC(O)COc3ccc(Cl)cc3C)CC2)cc1 (stereo unspecified)	76*	-2
O=C(Nc1ccccc1C(F)(F)F)N1CCC2(CC1)Nc1ccccc1-n1cccc12	36	0
Cc1ccc(NC(=O)CCS(=O)(=O)c2ccc(Cl)cc2)c(Cl)c1	4	-4
CCOc1ccc(/C=C2/SC(N3CCOCC3)=NC2=O)c(OCC)c1	28	3
Cc1cccc2c3c([nH]c12)CCC(NC(=O)CC(C)C)C3 (stereo unspecified)	47	-4
COc1ccc(C2/C=C\CN(C(=O)C3CC3)[C@@H](Cc3ccccc3)C(=O)N2Cc2ccc(F)cc2)cc1 (stereo partly specified)	91*	-1
C=CCn1c(C(=O)NCc2ccncc2)cc2sc(Br)cc21	51*	-8
COc1ccccc1NC(=O)N1CCN(CC(=O)c2ccco2)CC1	-4	-2
CCN1CCN(C(=O)c2cnn(-c3ccc(Cl)c(Cl)c3)c2C(C)C)CC1	39	-21
OC(CN1CCCCC1)Cn1c2ccc(Br)cc2c2cc(Br)ccc21 (stereo unspecified)	/	-4
Nc1ccc(S(=O)(=O)c2ccc(N)c(N)c2)cc1N	9	48
Cn1cc(/C=C2\SC(=Nc3ccccc3)NC2=O)c2ccccc21	55*	1

Screening results (PubChem)
